Screens deposited in PubChem BioAssay by Center for Chemical Genomics, University of Michigan.
Many of the other results were omitted from the sample, so hits are more common in it than they were.
Dicer processing: human Dicer pre-microRNA cleavage inhibition; cat-ELCCA pre-miR-21 Dicer processing, chemiluminescence; hits give high values; 6% of 47,000 active; z-score at 25 µM; AID 1347074; in the data active = z-score above about 3, passing the limit was not always enough;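 also: plate controls were vehicle for no effect and no enzyme for full effect; higher signal means more uncleaved substrate so more Dicer inhibition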
* marks the source's active call; other numbers are inactive results.

SMILES	Dicer processing
CC(=O)n1nc(C)c(Sc2nnnn2-c2ccccc2)c1C	-1.2
CCOC(=O)C1=C(N)Oc2ccc3ccccc3c2C1c1cccc(O)c1 (stereo unspecified)	3.5*
O=C1C2C3c4ccccc4C(C(=O)O)(c4ccccc43)C2C(=O)N1c1ccccc1 (stereo unspecified)	0.12
COc1cccc(-c2nnc(SCc3ccc(Br)cc3)o2)c1	0.26
O=C(c1cnn2c1NC(c1ccc(F)cc1)CC2C(F)(F)F)N1CCCCC1 (stereo unspecified)	0.98
Cc1ccc(S(=O)(=O)NC(=O)Nc2nc(-c3ccc(C)c(Cl)c3)c(C)s2)cc1	-1.6
CC1CCC2C(=O)N(c3ccc(Cl)cc3)C(=O)C2C1 (stereo unspecified)	-1.5
Nc1cccc(-c2nnc(-c3ccco3)o2)c1	-0.52
CC1CCc2c(sc3nnn(CC(=O)Nc4ccc(Cl)cc4)c(=O)c23)C1 (stereo unspecified)	3.6*
CCOC(=O)C1=C(C)Nc2ncnn2C1c1ccc(OC)c(OC)c1 (stereo unspecified)	0.01
CSC(/N=C/N(C)C)=N/N=C(\C)c1ccc(Cl)c(Cl)c1	-1.4
NCC(c1ccccc1)c1c[nH]c2ccccc12 (stereo unspecified)	-0.35
COCCN1C2=C(C(=O)CC(C)(C)C2)C(c2cc(Cl)c(O)c(OC)c2)C2=C1CC(C)(C)CC2=O	0.49
CC(=O)c1ccccc1N/C=C/c1nnnn1-c1ccccc1	-0.28
CCCCCc1c(C)nc(Nc2nc(C)c3cccc(C)c3n2)[nH]c1=O	-0.24
Cc1ccc(-c2c3c(=O)n(C)c(=O)n(C)c3c3cccnn23)cc1	0.09
Cc1nc(SCCC(C)C)[nH]c(=O)c1CCC(C)C	6.2
O=C(CC1(O)C(=O)Nc2ccccc21)c1ccc2ccccc2c1 (stereo unspecified)	4.4*
Cc1ccc(C(=O)CC2(O)C(=O)N(Cc3ccccc3)c3ccc(Br)cc32)s1 (stereo unspecified)	3.6*
CN(C)C(=O)N1CCN(S(=O)(=O)c2ccc(Cl)cc2)CC1	0.7
Cc1cc2oc3c(c(=O)c2cc1C)C(c1ccc(F)cc1)N(c1ccccn1)C3=O (stereo unspecified)	0.39
COc1cccc(/C=C2\SC(=S)NC2=O)c1OC	-0.91
Cc1ccc(C)n1-c1ccc(Br)cc1C(=O)O	8.8
FC(F)(F)c1c(-c2nnnn2-c2ccccc2)cnn1-c1ccccc1Cl	-1.1
O=C(O)C1C2C=CC(O2)C1C(=O)NCc1ccncc1 (stereo unspecified)	-0.98
SMILES	Dicer processing
COc1ccc(N2C(=O)CSC2=O)cc1	1.8
CC1(C)OC(=O)C(=Cc2ccc[nH]2)C(=O)O1	1.2
CC(C)(C)c1cc(C(C)(C)C)n(-c2ccc(N)cc2)n1	0.04
N#CC(=Nc1ccc(F)cc1F)C1=C(O)c2ccccc2C1=O	-3.2
CCOC(=O)c1cc(C)ccc1NC(=S)Nc1cccc(Cl)c1	-5.3
COc1ccccc1C1C2=C(Nc3c1c(=O)[nH]c(=O)n3C)c1ccccc1C2=O (stereo unspecified)	-0.58
CC1=NN(c2ccc(C(=O)O)cc2)C(=O)C1	-2.2
Cn1c(=O)c2c(nc(CN3CCN(c4ccccc4)CC3)n2CC(=O)C(C)(C)C)n(C)c1=O	0.91
Cc1ccc(S(=O)(=O)NNC(=O)c2c(-n3c(C)ccc3C)sc3c2CCCC3)cc1	-0.76
COc1ccc(-c2nnc(SCc3ccc(Cl)cc3)o2)cc1	0.75
Cc1cc(=O)oc2cc(OS(=O)(=O)c3cc(Cl)c(Cl)cc3Cl)c(Cl)cc12	2.9
C=CCNC(=O)CSc1nccc(-c2sc3sc(Br)c(C)c3c2C)n1	1.6
CCOC(=O)N1CCN(CC(O)COc2c(C)cc(C)cc2C)CC1 (stereo unspecified)	3.3*
CCOc1ccc(S(=O)(=O)N2CCCCC2)cc1-c1nc2c(C(C)(C)C)nn(C)c2c(=O)[nH]1	0.62
C/C(=N\OC(=O)c1ccc(C(F)(F)F)cc1)c1ccn(S(=O)(=O)c2ccccc2)c1	-0.23
Cc1cc(C)nc(N2CCN(C(=O)CSc3nc4ccccc4nc3N3CCCCC3)CC2)n1	2.6
C=CCOc1ccc(/C(O)=C2/C(=O)C(=O)N(CCOC)C23C(=O)N(CC)c2ccccc23)cc1C (stereo unspecified)	6*
N#C/C(=C\c1ccc(C#Cc2ccccc2)s1)C(=O)c1cccs1	-1.2
CC(C)c1ccc(C2C(C(=O)c3cccs3)=C(O)C(=O)N2CCN(C)C)cc1 (stereo unspecified)	4.7*
O=c1c2ccccc2nc(/C=C/c2ccc(O)cc2)n1Cc1ccccc1	-1.2
CCCN1C(=O)C(O)(CC(=O)c2ccc3c(c2)OCO3)c2cc(Br)ccc21 (stereo unspecified)	2.8
CCC/C(O)=C(/C=Nc1ccccc1C(=O)OC)C(=O)OCC	3.2*
CCN(CC)C(=O)Cn1cc(C(=O)c2cccs2)c2ccccc21	1
CC(C)(C)NC(=O)c1nn2c(c1Cl)NC(c1ccco1)CC2C(F)(F)F (stereo unspecified)	3.2*
COc1cccc(CNc2cnc3ccccc3c2)c1O	4.5*
SMILES	Dicer processing
CC(C)N1C(=O)C(O)(CC(=O)c2ccco2)c2ccccc21 (stereo unspecified)	6.9*
CCOc1cc(-c2cc(O)c3c(C)oc(C)c3c(=O)c2)ccc1O	0.83
O=C(Cn1nnc(N2CCCCC2)n1)c1ccc(Cl)cc1	-0.11
CCCCSc1nnc2c(n1)OC(C)=Nc1ccc(Br)cc1-2	1.3
O=S(=O)(c1ccc2ccccc2c1)N1CCN(Cc2cc(Br)ccc2O)CC1	4.1*
O=S(=O)(c1ccccc1)N1CCSC1c1ccc(Br)cc1 (stereo unspecified)	0.54
Cc1c(C)c(C)c(S(=O)(=O)Oc2c(Cl)cccc2Cl)c(C)c1C	6.9*
CCO/C(C)=N\OC(=O)c1c(-c2c(F)cccc2Cl)noc1C	-0.44
Cc1cc(C)c2oc3nc(N)c(C#N)cc3c(=O)c2c1	-2.9
Cn1c(=O)n(CCCOc2ccc(Cl)cc2)c2ccccc21	-0.48
CCOC(=O)c1ccc(-n2nc(C)cc2C)cc1	-0.71
Cc1ccc(-c2n[nH]c(=O)c3ccccc23)cc1S(N)(=O)=O	-0.34
COc1ccc(O)c(C2=Nc3ccccc3N=C(c3ccco3)C2)c1	2.4
CC(NS(=O)(=O)c1ccc(Oc2c(Cl)cccc2[N+](=O)[O-])cc1)c1ccccc1 (stereo unspecified)	-0.24
Cc1cc(S(=O)(=O)Nc2cccc(F)c2)c(C)c(S(=O)(=O)c2ccccc2)c1	1.8
Fc1ccc(/C=N/Nc2nnc3c(n2)[nH]c2ccccc23)cc1	-0.21
COc1ccc(OC)c(CNc2nc3ccccc3n2CCN2CCOCC2)c1	5.1*
Clc1ccc(-c2nc3ccccc3[nH]2)cc1	-1.5
CCC12CN3CC(CC)(CN(C1)C3c1ccc(O)cc1O)C2=O (stereo unspecified)	0.45
C=C(C)c1cccc(C(C)(C)NC(=O)NCCc2ccc(F)cc2)c1	-1.1
O=S(=O)(c1ccc(NC(=S)N/N=C/c2ccccc2)cc1)N1CCCCC1	2.3
CCOC(=O)c1ccc(N)c(N)c1	3.4*
O=C1/C(=C/c2ccc3c(c2)OCO3)CCCc2ccccc21	-1.7
N=C1SCC(=O)N1c1ccc(Cl)cc1Cl	-0.92
CCN1C(=O)C(O)(CC(=O)c2ccncc2)c2ccccc21 (stereo unspecified)	1.9
SMILES	Dicer processing
O=C(CO/N=C/c1ccc(Cl)cc1Cl)NNC(=S)Nc1cc(Cl)ccc1Cl	5.6*
CC1=C(C(=O)Nc2cccc(C)n2)C(c2ccc3c(c2)OCO3)C2=C(CC(C)(C)CC2=O)N1 (stereo unspecified)	2.3
CCOc1cc(C2C(C(=O)OCC3CCCO3)=C(C)NC3=C2C(=O)CC(C)(C)C3)cc(Cl)c1O (stereo unspecified)	1.2
CCOC(=O)c1cnc2cc(C)ccn2c1=O	-0.86
Nc1nc2ccccc2n1CCOc1ccc(Br)cc1	2.5
CSc1ssc(=Nc2ccc(F)c(F)c2)c1-c1ccccc1	3.6*
